Results from PubChem BioAssay.
Records with an inconclusive call do not appear. Active and inactive are the calls of the source.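 How the source made its calls, unless noted: active means compounds that lower survival of HCT116 colon cancer cells in the luminescence readout, no numeric limit stated; inactive means the rest.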

Experiments:
[1] = stimulators of insulin release from INS-1E, primary screen, cell-based, 5 mM glucose, NPC library (AID 1117329;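 active means compound raises insulin release from rat beta cells at 5 mM glucose, no numeric limit stated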); conditions: rat INS-1E insulin secretion, at 10 µM, stronger effect = higher value
[2] = growth inhibition of GSK3B-pretreated HCT116 cells – cell-based, CellTiter-Glo, 0.2 to 20 µM (AID 1117336;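 active means compounds lowering colon cancer cell viability after pretreatment blocking the GSK3B kinase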); conditions: HCT116 viability after GSK3B inhibitor, at 20 µM, stronger effect = higher value
[3] = inhibition of endothelial tube formation, primary screen, imaging, VEGF stimulated, CD31 staining, tube area, NPC library (AID 1117340;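 active means compound that reduces growth-factor-driven endothelial tube area in a mixed cell culture, no cutoff stated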); conditions: VEGF-stimulated ADSC/ECFC co-culture, at 10 µM, stronger effect = higher value
[4] = glucagon-like peptide 1 release enhancers, primary assay, NCI-H716 cell line, NPC library (AID 1117341;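 active means compound raises GLP1 secretion from the human gut endocrine cells, with no numeric limit stated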); conditions: NCI-H716 cells, at 10 µM, stronger effect = higher value
[5] = HCT116 colon cancer cell growth inhibition, primary screen, CellTiter-Glo luminescence, NPC library (AID 1117342); conditions: at 20 µM (top of the series)
[6] = CellTiter-Glo luminescent readout of SW480 viability loss, NPC library primary (AID 1117343;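 active means compounds that lower viability of the colon cancer cells in the luminescence readout, with no numeric limit stated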); conditions: CellTiter-Glo luminescence; at 20 µM (top of the series)
[7] = decreased DLD-1 cellular survival, CellTiter-Glo luminescent readout, NPC compound collection, primary HTS (AID 1117346;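 active means compounds that lower survival of DLD-1 colon cancer cells in the luminescence readout, no cutoff given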); conditions: DLD-1 viability, CellTiter-Glo luminescence; at 20 µM (top of the series)
[8] = target: 6-phosphogluconate dehydrogenase, decarboxylating (Homo sapiens) (UniProt P52209); assay: 6PGD enzyme inhibitors, primary screen, biochemical, human, recombinant enzyme, NADPH absorbance (AID 1159550;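 active means at least 20% inhibition of 6-phosphogluconate dehydrogenase activity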); conditions: recombinant 6PGD, NADPH absorbance 341 nm; at 10 µM; stronger effect = higher value
Chain of 6-phosphogluconate dehydrogenase, decarboxylating (Homo sapiens) (P52209 whole entry, looked up): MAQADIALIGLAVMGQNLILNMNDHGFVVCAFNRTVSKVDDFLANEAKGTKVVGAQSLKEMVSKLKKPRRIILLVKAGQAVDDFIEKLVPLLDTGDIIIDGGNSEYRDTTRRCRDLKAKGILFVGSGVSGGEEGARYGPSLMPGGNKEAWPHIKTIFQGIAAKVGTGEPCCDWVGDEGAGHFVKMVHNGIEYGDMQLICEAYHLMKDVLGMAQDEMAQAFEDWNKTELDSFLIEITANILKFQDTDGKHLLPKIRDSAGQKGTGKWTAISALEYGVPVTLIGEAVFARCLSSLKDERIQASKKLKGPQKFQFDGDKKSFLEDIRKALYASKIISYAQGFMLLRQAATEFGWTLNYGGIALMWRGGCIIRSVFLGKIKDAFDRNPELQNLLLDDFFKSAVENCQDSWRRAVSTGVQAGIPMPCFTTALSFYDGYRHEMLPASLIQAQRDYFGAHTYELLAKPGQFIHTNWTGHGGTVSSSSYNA

[9] = differential killing of epithelial or mesenchymal cells, primary screen, imaging, PC-3E GFP, TEM4-18 mCherry, co-culture (AID 1345086;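 active means compounds killing one labelled cell type while sparing the other, by normalised counts and ratio limits, not self-fluorescent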;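 on all read-outs here: cells exposed to compound for 72 h before imaging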;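 on red/green cell ratio (normalised): normalised mesenchymal count divided by normalised epithelial count so high means epithelial killing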); conditions: imaging cell counts, at 1 µM; for red/green cell ratio (normalised): actives lie on both sides, counts scaled to control wells, 1 = unselective
[10] = tested on: Aerobactin synthetase IucA (Klebsiella pneumoniae); assay: IucA aerobactin synthetase inhibitors, biochemical, Tocris library, absorbance (AID 1345561; call rule not given here;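 further: 100% = enzyme without compound and 0% = no enzyme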); conditions: purified IucA enzyme assay, absorbance (OD) read-out; stronger effect = lower value;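 tested at 8 µM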
[11] = growth inhibition of DIPG glioma cells, dose response, cell-based, SU-DIPG-XIII, MIPE4.0, CellTiter-Glo, qHTS (AID 1347061; cut-off not given, nearly all actives have AC50 up to about 37 µM;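 further: cells exposed to compound for 48 hours before readout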); conditions: SU-DIPG-XIII viability, CellTiter-Glo ATP luminescence
[12] = growth inhibition of DIPG glioma cells, dose response, cell-based, JHH-DIPG-1, MIPE4.0, CellTiter-Glo, qHTS (AID 1347062; cut-off not given, nearly all actives have AC50 up to about 27 µM;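 on AC50: cells exposed to compound for two days before readout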); conditions: JHH-DIPG-1 viability, CellTiter-Glo ATP luminescence
[13] = growth inhibition of DIPG glioma cells, dose response, cell-based, SU-DIPG-IV, MIPE4.0, CellTiter-Glo, qHTS (AID 1347063; cut-off not given, nearly all actives have AC50 up to about 30 µM;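 further: compound exposure lasted 48 hours before the viability readout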); conditions: SU-DIPG-IV viability, CellTiter-Glo ATP luminescence
[14] = growth inhibition of DIPG glioma cells, dose response, cell-based, SU-DIPG-XIII, MIPE5.0, CellTiter-Glo, qHTS (AID 1347064; cut-off not given, nearly all actives have AC50 up to about 23 µM;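 on AC50: cells exposed to compound for 48 hours before the viability read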); conditions: SU-DIPG-XIII viability, CellTiter-Glo ATP luminescence
[15] = growth inhibition of DIPG glioma cells, dose response, cell-based, SU-DIPG-XVII, MIPE5.0, CellTiter-Glo, qHTS (AID 1347060; cut-off not given, nearly all actives have AC50 up to about 26 µM;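 on AC50: cells exposed to compound for 48 hours before viability readout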); conditions: SU-DIPG-XVII viability, CellTiter-Glo ATP luminescence
[16] = measured here: epithelial PC-3E GFP cell survival
[17] = measured here: mesenchymal TEM4-18 mCherry cell survival

## CCCOc1ccccc1-c1nc2n[nH]nc2c(=O)[nH]1
[1]
  insulin secretion stimulation: -0.8% (inactive)
[2]
  viability decrease: -203% (inactive)
[3]
  tube area decrease: -11.3% (inactive)
[4]
  GLP1 secretion stimulation: 1.4% (inactive)
[5]
  inhibition of viability: 17.5% (inactive)
[6]
  viability decrease (inhibition): 9.4% (inactive)
[7]
  viability decrease (inhibition): 1% (inactive)
[8]
  inhibition: -4.08% (inactive)
[9]
  red/green cell ratio (normalised): 0.95 (inactive)
[9]; [16]
  normalised cell number: 1.02
[9]; [17]
  normalised cell number: 0.97
[10]
  remaining activity: 122% (inactive)

## CCCCNc1ccc(C(=O)OCCN(C)C)cc1
[1]
  insulin secretion stimulation: 0% (inactive)
[2]
  viability decrease: -26.9% (inactive)
[3]
  tube area decrease: 9.8% (inactive)
[4]
  GLP1 secretion stimulation: 0.3% (inactive)
[5]
  inhibition of viability: 18% (inactive)
[6]
  viability decrease (inhibition): 47% (inactive)
[7]
  viability decrease (inhibition): 3.1% (inactive)
[8]
  inhibition: -7.63% (inactive)
[9]
  red/green cell ratio (normalised): 1.19 (inactive)
[9]; [16]
  normalised cell number: 1.07
[9]; [17]
  normalised cell number: 1.27

## CN1CCC[C@@H]1CCO[C@](C)(c1ccccc1)c1ccc(Cl)cc1
[1]
  insulin secretion stimulation: 1.3% (inactive)
[2]
  viability decrease: 25.3% (inactive)
[3]
  tube area decrease: 55% (active)
[4]
  GLP1 secretion stimulation: 10.3% (inactive)
[5]
  inhibition of viability: 78.8% (active)
[6]
  viability decrease (inhibition): 113% (active)
[7]
  viability decrease (inhibition): 86.8% (active)
[8]
  inhibition: 12.4% (inactive)
[9]
  red/green cell ratio (normalised): 1.23 (inactive)
[9]; [16]
  normalised cell number: 1.06
[9]; [17]
  normalised cell number: 1.3
[10]
  remaining activity: 109% (inactive)
[11]
  outcome: inactive

## CCN(CC)CCOCCOC(=O)C1(c2ccccc2)CCCC1
[1]
  insulin secretion stimulation: 60% (active)
[2]
  viability decrease: 19.3% (inactive)
[3]
  tube area decrease: -3.1% (inactive)
[4]
  GLP1 secretion stimulation: 5.7% (inactive)
[5]
  inhibition of viability: 56.4% (active)
[6]
  viability decrease (inhibition): 20.6% (inactive)
[7]
  viability decrease (inhibition): 62.5% (active)
[8]
  inhibition: 1.3% (inactive)
[9]
  red/green cell ratio (normalised): 1.27 (inactive)
[9]; [16]
  normalised cell number: 1
[9]; [17]
  normalised cell number: 1.28
[10]
  remaining activity: 92.5% (inactive)

## NCCCC[C@H](N[C@@H](CCc1ccccc1)C(=O)O)C(=O)N1CCC[C@H]1C(=O)O
[1]
  insulin secretion stimulation: -0.8% (inactive)
[2]
  viability decrease: -3.9% (inactive)
[3]
  tube area decrease: -7.9% (inactive)
[4]
  GLP1 secretion stimulation: 0.3% (inactive)
[5]
  inhibition of viability: -5.23% (inactive)
[6]
  viability decrease (inhibition): 9.9% (inactive)
[7]
  viability decrease (inhibition): -8% (inactive)
[8]
  inhibition: -2.78% (inactive)
[9]
  red/green cell ratio (normalised): 1.65 (inactive)
[9]; [16]
  normalised cell number: 0.22
[9]; [17]
  normalised cell number: 0.36

## CCN(CCCCOC(=O)c1ccc(OC)c(OC)c1)C(C)Cc1ccc(OC)cc1 (stereo not given)
[1]
  insulin secretion stimulation: 49.6% (active)
[2]
  viability decrease: -125% (inactive)
[3]
  tube area decrease: 23.2% (inactive)
[4]
  GLP1 secretion stimulation: 0.3% (inactive)
[5]
  inhibition of viability: 26.7% (inactive)
[6]
  viability decrease (inhibition): 20% (inactive)
[7]
  viability decrease (inhibition): 8% (inactive)
[8]
  inhibition: -12.1% (inactive)
[9]
  red/green cell ratio (normalised): 1.1 (inactive)
[9]; [16]
  normalised cell number: 0.88
[9]; [17]
  normalised cell number: 0.97

## O=C(c1ccc(F)cc1)C1CCN(CCn2c(=O)[nH]c3ccccc3c2=O)CC1
[1]
  insulin secretion stimulation: 2.5% (inactive)
[2]
  viability decrease: 19.4% (inactive)
[3]
  tube area decrease: -2.2% (active)
[4]
  GLP1 secretion stimulation: 2.6% (inactive)
[5]
  inhibition of viability: 52.6% (active)
[6]
  viability decrease (inhibition): 19.5% (inactive)
[7]
  viability decrease (inhibition): 16.9% (inactive)
[8]
  inhibition: 8.02% (inactive)
[9]
  red/green cell ratio (normalised): 0.88 (inactive)
[9]; [16]
  normalised cell number: 0.99
[9]; [17]
  normalised cell number: 0.88
[10]
  remaining activity: 124% (inactive)
[11]
  outcome: inactive
[12]
  outcome: inactive
[13]
  outcome: inactive

## CC(=O)Nc1ccc(O)cc1
[1]
  insulin secretion stimulation: -0.1% (inactive)
[2]
  viability decrease: 9.25% (inactive)
[3]
  tube area decrease: -15.2% (inactive)
[4]
  GLP1 secretion stimulation: 1.9% (inactive)
[5]
  inhibition of viability: 1.2% (inactive)
[6]
  viability decrease (inhibition): 34.3% (inactive)
[7]
  viability decrease (inhibition): 3.3% (inactive)
[8]
  inhibition: 13.8% (inactive)
[9]
  red/green cell ratio (normalised): 1.05 (inactive)
[9]; [16]
  normalised cell number: 1.11
[9]; [17]
  normalised cell number: 1.16
[10]
  remaining activity: 121% (inactive)
[11]
  outcome: inactive
[12]
  outcome: inactive

## CCCCCCOc1ccccc1C(N)=O
[1]
  insulin secretion stimulation: -0.6% (inactive)
[2]
  viability decrease: -31.8% (inactive)
[3]
  tube area decrease: -2.6% (inactive)
[4]
  GLP1 secretion stimulation: -2.8% (inactive)
[5]
  inhibition of viability: 19.5% (inactive)
[6]
  viability decrease (inhibition): 36.2% (inactive)
[7]
  viability decrease (inhibition): 11.6% (inactive)
[8]
  inhibition: -1.25% (inactive)
[9]
  red/green cell ratio (normalised): 1 (inactive)
[9]; [16]
  normalised cell number: 0.94
[9]; [17]
  normalised cell number: 0.94

## O=c1c(-c2ccc(O)cc2)coc2cc(O)cc(O)c12
[1]
  insulin secretion stimulation: 0.8% (inactive)
[2]
  viability decrease: 36.1% (inactive)
[3]
  tube area decrease: 54.6% (active)
[4]
  GLP1 secretion stimulation: 7% (inactive)
[5]
  inhibition of viability: -0.9% (inactive)
[6]
  viability decrease (inhibition): 94.1% (active)
[7]
  viability decrease (inhibition): 8.45% (inactive)
[8]
  inhibition: 3.56% (inactive)
[9]
  red/green cell ratio (normalised): 0.95 (inactive)
[9]; [16]
  normalised cell number: 0.96
[9]; [17]
  normalised cell number: 0.91
[10]
  remaining activity: 121% (inactive)
[11]
  outcome: inactive
[12]
  outcome: inactive
[13]
  outcome: inactive
[14]
  outcome: inactive

## CCOC(=O)C(C)(C)Oc1ccc(Cl)cc1
[1]
  insulin secretion stimulation: -0.8% (inactive)
[2]
  viability decrease: -28.2% (inactive)
[3]
  tube area decrease: -5.8% (inactive)
[4]
  GLP1 secretion stimulation: -1.1% (inactive)
[5]
  inhibition of viability: -9.77% (inactive)
[6]
  viability decrease (inhibition): 7.5% (inactive)
[7]
  viability decrease (inhibition): -40.7% (inactive)
[8]
  inhibition: -1.28% (inactive)
[9]
  red/green cell ratio (normalised): 0.94 (inactive)
[9]; [16]
  normalised cell number: 1.28
[9]; [17]
  normalised cell number: 1.2
[15]
  outcome: inactive
[11]
  outcome: inactive
[12]
  outcome: inactive
[14]
  outcome: inactive

## COc1cc([C@H]2Oc3cc([C@H]4Oc5cc(O)cc(O)c5C(=O)[C@@H]4O)ccc3O[C@@H]2CO)ccc1O
[1]
  insulin secretion stimulation: 1.8% (inactive)
[2]
  viability decrease: -35.4% (inactive)
[3]
  tube area decrease: 4.2% (inactive)
[4]
  GLP1 secretion stimulation: 2.1% (inactive)
[5]
  inhibition of viability: 18.7% (inactive)
[6]
  viability decrease (inhibition): 16.2% (inactive)
[7]
  viability decrease (inhibition): -3.4% (inactive)
[8]
  inhibition: 9.07% (inactive)
[9]
  red/green cell ratio (normalised): 0.97 (inactive)
[9]; [16]
  normalised cell number: 0.9
[9]; [17]
  normalised cell number: 0.88
[15]
  outcome: inactive
[11]
  outcome: inactive
[12]
  outcome: inactive

## Nc1nc(=S)c2[nH]cnc2[nH]1
[1]
  insulin secretion stimulation: -2% (inactive)
[2]
  viability decrease: 47.4% (active)
[3]
  tube area decrease: 104% (active)
[4]
  GLP1 secretion stimulation: 1.9% (inactive)
[5]
  inhibition of viability: 96.4% (active)
[6]
  viability decrease (inhibition): 101% (active)
[7]
  viability decrease (inhibition): 52.9% (active)
[8]
  inhibition: 4.15% (inactive)
[9]
  red/green cell ratio (normalised): 1.29 (inactive)
[9]; [16]
  normalised cell number: 0.83
[9]; [17]
  normalised cell number: 1.07
[15]
  AC50: 590 nM (active)
[12]
  AC50: 833 nM (active)
[13]
  AC50: 7430 nM (active)
[14]
  AC50: 2350 nM (active)
